# Only some compounds are listed: those with a hit (about 1.6% of all), similar ones and a draw of the others.
# Rev-erbA mod = modulators of Rev-erb alpha DNA binding, primary screen, biochemical, FITC-DNA, fluorescence polarization, uHTS. Nuclear receptor subfamily 1 group D member 1 (Homo sapiens), P20393. Rev-erbα–FITC-DNA binding, 90 min. activity, % at 10 µM. 370,000 tested, 0.79% active;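 active = activity above about 14%, limit read from the data; passing the limit was not always enough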;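 also: 0% = DMSO wells with 35 nM protein and 100% = DMSO wells with 750 nM protein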
# NPR2 activator = human GC-B receptor activators, primary screen, HEK293 GC-B cells, cGMP TR-FRET, EC30 CNP | activation, % at 10 µM | 0% at EC30 CNP, 100% saturating CNP | 370,000 tested, 0.11% active;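 active = activation at 10 µM reaching about 35% in either raw or pattern-adjusted values, limit read from the data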
# Target sequence (P20594 whole entry, looked up): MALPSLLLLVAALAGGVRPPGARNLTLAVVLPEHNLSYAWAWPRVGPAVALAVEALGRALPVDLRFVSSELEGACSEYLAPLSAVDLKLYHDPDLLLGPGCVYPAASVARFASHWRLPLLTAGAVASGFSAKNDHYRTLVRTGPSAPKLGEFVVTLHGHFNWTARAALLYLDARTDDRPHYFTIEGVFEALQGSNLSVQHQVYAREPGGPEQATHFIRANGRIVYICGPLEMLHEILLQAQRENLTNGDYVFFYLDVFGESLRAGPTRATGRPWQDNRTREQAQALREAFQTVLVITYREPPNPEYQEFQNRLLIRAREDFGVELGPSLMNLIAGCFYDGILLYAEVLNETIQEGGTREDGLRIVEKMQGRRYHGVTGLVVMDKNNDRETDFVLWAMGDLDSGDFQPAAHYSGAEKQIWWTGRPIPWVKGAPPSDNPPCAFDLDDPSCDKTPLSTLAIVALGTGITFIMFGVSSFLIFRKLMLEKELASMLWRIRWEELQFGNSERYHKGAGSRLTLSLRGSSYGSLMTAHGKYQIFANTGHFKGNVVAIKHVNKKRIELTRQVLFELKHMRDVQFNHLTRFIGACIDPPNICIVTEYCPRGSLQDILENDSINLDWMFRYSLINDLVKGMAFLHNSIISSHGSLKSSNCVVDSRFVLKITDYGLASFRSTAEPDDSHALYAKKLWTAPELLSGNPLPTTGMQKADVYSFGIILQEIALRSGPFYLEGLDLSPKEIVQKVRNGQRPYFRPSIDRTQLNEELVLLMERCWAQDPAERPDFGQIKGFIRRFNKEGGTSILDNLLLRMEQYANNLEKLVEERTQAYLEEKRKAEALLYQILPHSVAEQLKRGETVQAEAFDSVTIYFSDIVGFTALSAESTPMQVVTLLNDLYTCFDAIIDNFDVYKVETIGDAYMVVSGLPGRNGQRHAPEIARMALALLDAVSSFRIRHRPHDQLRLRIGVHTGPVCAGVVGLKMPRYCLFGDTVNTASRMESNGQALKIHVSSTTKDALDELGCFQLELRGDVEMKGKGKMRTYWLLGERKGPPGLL
# GC-A act = GC-A stimulated cGMP production enhancers – HEK293 GC-A cells, cGMP TR-FRET, EC30 ANP, primary screen | Atrial natriuretic peptide receptor 1 (Homo sapiens), P16066 | 0% at EC30 ANP, 100% saturating ANP | activation, % at 10 µM | 370,000 tested, 0.14% active | AID 1671463, 2021; in the data active = activation above about 40%
# V-ATPase pHluor = regulators of yeast V-ATPase proton pumping, primary screen, pHLuorin cytosolic pH fluorescence. 350,000 tested, 0.37% active. response, % at 10 µM. S. cerevisiae; in the data active = response mostly above about 7.3%, no sharp cut-off; inactive = mostly below about 5.4%; also: actives read high
# PG9 binder = binders of HIV-1 gp120 antibody PG9, primary screen, biochemical, TR-FRET. HIV-1 gp120 / PG9 antibody interaction. TR-FRET gp120-PG9 antibody binding. inhibition, % at 6.7 µM. 360,000 tested, 0.43% active; in the data active = inhibition above about 8.5%
# PG9 binder conf = binders of anti-gp120 antibody PG9, confirmation, biochemical, TR-FRET | shares compounds with PG9 binder | inhibition, % at 6.7 µM | 1,500 tested, 90% active | TR-FRET PG9 antibody binding; in the data active = inhibition above about 9%
# PGV04 Ab binding = binders of control antibody PGV04, counter-screen for PG9 antibody binder project, biochemical, TR-FRET, distinct HIV envelope site; inhibition, % at 6.7 µM; TR-FRET PGV04 antibody-gp120 binding; shares compounds with PG9 binder; 1,500 tested, 95% active; in the data active = inhibition above about 9.5%
# Starred values were filed as active, the others as inactive; . = no result given.
SMILES,Rev-erbA mod,NPR2 activator,GC-A act,V-ATPase pHluor,PG9 binder,PG9 binder conf,PGV04 Ab binding
CCOc1cccc2cc(C(=O)NC(C)c3ccccc3)c(=N)oc12 (stereo unspecified),1,0,4,4,9.0*,9.2*,15*
Cc1cc(N2C(=O)C(O)=C(C(=O)c3cc4ccccc4o3)C2c2cccc(Cl)c2)no1 (stereo unspecified),-2,-4,12,5,27*,40*,56*
C=CCOc1cccc(C2/C(=C(\O)c3ccc4c(c3)OCCO4)C(=O)C(=O)N2CCN2CCOCC2)c1 (stereo unspecified),-7,4,9,-2,9.3*,16*,21*
Cc1onc(-c2ccccc2Cl)c1C(=O)Nc1nnc(-c2ccc(Br)cc2)s1,0,-8,7,-2,27*,31*,49*
C[C@@H]1CCC[C@]2(O[C@H](CCO)C[C@H](O)[C@H]2O)O1,-4,-2,1,2,13*,-3,-2
CC(=O)CC[C@H]1CC[C@]2(CCCN(S(=O)(=O)c3ccccc3)C2)O1,2,7,1,.,.,.,.
COc1cccc2c1[C@H](/C=C/c1ccccc1)[C@@H]([C@H](O)CO)OC2,2,-9,2,.,.,.,.
COC(=O)C1CN(Cc2ccc(OC)cc2)CCS(=O)(=O)N1Cc1cn(Cc2ccccc2)nn1 (stereo unspecified),0,-4,-3,.,.,.,.
CCOC(=O)c1ccc(Nc2ncnc3ccc(C)cc23)cc1,7,-4,2,-2,8.9*,14*,22*
COc1ccccc1C(=O)NNC(=O)c1cccc(Br)c1,1,1,3,0,-1,.,.
CC(=O)N1CCc2cc(S(=O)(=O)NCCC(=O)N(C)Cc3ccccc3F)ccc21,2,-3,0,.,.,.,.
O=C(COC(=O)c1cc2ccccc2oc1=O)Nc1ccc(F)cc1F,1,-1,-1,1,15*,16*,48*
OC(COc1cccc2ccccc12)CN1CCN(c2ccc(Cl)cc2)CC1 (stereo unspecified),10,4,0,-1,18*,27*,31*
O=C(Nc1ccsc1C(=O)NC1CCCCC1)c1ccccc1,15,-2,3,-2,28*,25*,31*
CCOC(=O)c1c(NC(=O)c2ccc(S(=O)(=O)N3CCOCC3)cc2)sc2c1CCN(C)C2,-4,-7,9,5,3,.,.
Oc1c(C=C2N=c3ccccc3=N2)sc(=S)n1-c1ccccc1,3,1,2,-2,0,.,.
O=C(Nc1ccc(Cl)cc1)O[C@@H]1CC[C@@]23CCCN2C(=O)CCC[C@H]3C1,2,-8,-3,.,.,.,.
COc1ccccc1CN1C[C@@H]2C[C@@H](c3ccc(C)cc3)N3CCC[C@@]23C1=O,4,-6,-15,0,-1,.,.
CSc1cc(-c2ccc(Cl)cc2)c(C(=O)NC(C)C)s1,4,-16,-14,2,18*,9,13*
O[C@@H]1COC2C1OC[C@@H]2O (stereo partly specified),1,.,.,.,.,.,.
C=CCn1c(SCC(=O)OC(C)C)nnc1-c1ccc(C)cc1,-6,1,-2,.,.,.,.
CC(=O)c1ccc(NC(=O)CSc2ccc(-c3ccc4c(c3)OCO4)nn2)cc1,14,0,6,3,10*,15*,29*
O=C(Cn1c(=O)c2cccn2c2cccnc21)NCCCN1CCN(c2ccccc2)CC1,3,-7,0,.,.,.,.
CCOC(=O)c1c(C)[nH]c(C(=O)COC(=O)c2ccc(F)c(S(=O)(=O)N3CCOCC3)c2)c1C,16,3,2,0,17*,29*,40*
CC1=C(C(=O)Nc2ccccn2)C(c2ccc3c(c2)OCO3)C2=C(CC(C)(C)CC2=O)N1 (stereo unspecified),-2,2,-6,2,-2,.,.
SMILES,Rev-erbA mod,NPR2 activator,GC-A act,V-ATPase pHluor,PG9 binder,PG9 binder conf,PGV04 Ab binding
O=C(Cn1ccc2ccccc2c1=O)NCC1COc2ccccc2O1 (stereo unspecified),-1,6,-1,2,17*,21*,27*
Cc1nc(SCc2nc3c(C)cccc3[nH]2)c2oc3ccccc3c2n1,7,-2,1,5,-2,.,.
CCc1c(C)nc2ccc(Br)cc2c1Cl,4,-6,5,-2,9.3*,24*,26*
Cc1ccc2nc(SCC(=O)NCc3ccco3)c(C#N)cc2c1,-3,0,-2,1,13*,11*,18*
CN(CCO)S(=O)(=O)c1ccc2c(c1)C(=NO)c1cc(S(=O)(=O)N(C)CCO)ccc1-2,-7,-1,9,-1,1,.,.
N#Cc1c(SCC(=O)O)nc(-c2ccccc2)c2c1CCCC2,-7,0,6,1,13*,19*,24*
COC(=O)c1c(NC(=S)Nc2ccc(C(=O)N3CCOCC3)cc2)sc2c1CCC2,5,-4,-3,0,10*,5,6
O=C(C1CCCN(S(=O)(=O)c2ccc(Br)s2)C1)N1CCN(Cc2ccccc2)CC1 (stereo unspecified),0,1,-7,.,.,.,.
O=C(NCCCN1CCN(c2ccc(F)cc2)CC1)NCc1ccccc1,-3,-5,0,.,.,.,.
CCOc1ccc(S(=O)(=O)N2CCCC2)c2ccccc12,11,0,0,-1,-4,.,.
CC(=O)C(C(C)=O)c1c(Cl)c(O)c(O)c2c(C(=O)c3ccccc3)coc12,2,9,2,0,12*,18*,20*
Cc1c(C)n(Cc2ccc(-c3ccccc3C(=O)O)cc2)c2ccc(C(=O)N[C@@H](C)c3ccc([N+](=O)[O-])cc3)cc12,0,3,-13,.,.,.,.
CC(=O)c1ccc(NC(=O)c2ccc(-n3cnnn3)cc2)cc1,5,-2,-1,-3,17*,33*,46*
O=C(C1CCC1)N1CCc2cc(S(=O)(=O)N3CCCC3)ccc21,2,6,0,.,.,.,.
COc1ccccc1NC(=S)OCCN1CCCC12CCC(c1ccccc1)CC2 (stereo unspecified),-2,-6,-1,.,.,.,.
CC1(C)S[C@@H]2[C@@H](N3C(=O)[C@@H](c4ccccc4)NC3(C)C)C(=O)N2[C@H]1C(=O)O,-6,.,.,.,.,.,.
NC(=O)c1nn(-c2ccccc2)nc1NC(=O)Cn1nnc(-c2ccccc2)n1,-3,-4,-1,-2,8.6*,18*,19*
C=C(C)Cn1c(SCC(=O)N/N=C(\C)c2ccc([N+](=O)[O-])cc2)nnc1-c1ccc(Br)cc1,-1,-10,-11,.,.,.,.
